Growth data for 40 compounds are collected here from PubChem BioAssay (NCI).

Compounds without any hit were thinned out: in the full panel of roughly 83,000, 20% have a hit.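 Interpretation: 100, growth as untreated; towards 0, rising growth inhibition; 0, no net growth; 0 to -100, cell death. Compounds scoring below 10 were considered active.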 A number with no mark means an inactive call. Calls of active or inactive are those of the source.

The test system of this test is NCI-H23 lung. Briefly: NCI-60 one-dose screen, 48 h (100 = growth as untreated, 0 = no growth, -100 = all killed). As to conditions: 10 µM unless noted.
Regarding `COc1ccc2ncccc2c1Cc1c(OC)ccc2ncccc12`, the growth was 80.1%. For `COc1cc(C2CC(C3C(=O)N(C)C(=O)N(C)C3=O)=NN2c2cc(Cl)cc(Cl)c2)cc(OC)c1OC` (stereo not given) the value was 93.5%; for `Cc1sc2nc(NCc3ccccc3)[nH]c(=O)c2c1C`, 75.2%. For `Cc1cc2c(cc1C)[n+](Cc1ccc3ccccc3n1)cn2Cc1ccc2ccccc2n1`, the growth was 1.58% (active). For `COc1cc(/C=C2\CN(S(=O)(=O)c3ccc(C)cc3)C/C(=C\c3cc(CN4CCOCC4)c(O)c(OC)c3)C2=O)cc(CN2CCOCC2)c1O` the value was -57.1% (active); for `O=C1NCCc2c1noc2-c1ccccc1`, 99.5%; for `C[C@]12CCC(=O)C=C1CC[C@H]1[C@@H]3C[C@@H](O)[C@](O)(C(=O)CO)[C@@]3(C)C[C@H](O)[C@@]12F`, 110%. For `C/C(=C\CCc1ccsc1)CC/C=C(\C)CCCN1CCSCC1`, the growth was 89.6%.

As to `COC(=O)Nc1ccc2ccc3c(NC(=O)OC)ccc4ccc1c2c43` (tested in a mixture with another compound), the growth was 65%. The figure for `O=C(Nc1nc2c(C(F)(F)F)cccc2s1)c1cc(Cl)ccc1O` is 3.47% (active); for `COc1cc(C2=NN(C=O)C(c3cccc(Nc4ccnc5cc(Cl)ccc45)c3)C2)cc(OC)c1OC` (stereo not given) it is 77%.

Consider `COc1cccc(-c2nc(-c3ccc(N)cc3)co2)c1`, for which the growth is 106%. The figure for `C[C@@H]1[C@H]2[C@H](C=C3[C@@H]4CC[C@H]5Cc6nc7c(nc6C[C@]5(C)[C@H]4C[C@@H](O)[C@@]32C)C[C@@H]2CC[C@H]3C4=C[C@@H]5O[C@@]6(CC[C@](C)(CO)O6)[C@@H](C)[C@@]5(O)[C@@]4(C)[C@H](O)C[C@@H]3[C@@]2(C)C7)O[C@]12CCC(C)(C)O2` is 33.6%; for `O=C(CNC(=O)c1cccc2ccccc12)Nc1ccccc1Oc1cccc(O)c1` it is 41.5% [5 µM]; for `CCN(CC)CCNCC(=O)Oc1ccc(/C=C/C(=O)CC(=O)/C=C/c2ccc(OC(=O)CNCCN(CC)CC)c(OC)c2)cc1OC` it is 5.35% (active).

`COc1ccc(-c2cc(-c3nnc(SCC(=O)Nc4ccc(C(C)=O)cc4)n3-c3ccccc3)c3ccccc3n2)cc1OC`: the growth was 96.2%. For `COc1ccc2c(c1)[n+](=O)c(C(=O)/C=C/c1cc(OC)c(OC)c(OC)c1)c(C)n2[O-]` the value was 65.9%. For `COc1ccc(-c2nc3sc4c(c3c(=O)[nH]2)CCCCCC4)cc1` the value was 80.7%; for `CC(=O)Nc1c(Cl)cc2c(c1Cl)Cc1cc([N+](=O)[O-])ccc1-2`, 88%. The figure for `CCN(CC)CCCCCCCNc1c2ccc(Cl)cc2nc2ccc(OC)cc12` is -24.3% (active); for `COc1cc(/C=C/c2cc(/C=C/c3ccc(O)c(OC)c3)n(C(=O)c3ccc(Cl)cc3)n2)ccc1O` it is 21.8%. For the compound `Cc1n(Cc2ccc3ccccc3c2)c2ccccc2[n+]1Cc1ccc2ccccc2c1`, the growth is -29.5% (active).

As for `CCn1cnc(C[C@H](NC(=O)[C@H](CCCCNC(=O)Nc2cc(C(F)(F)F)cc(C(F)(F)F)c2)NC(=O)Nc2cc(C(F)(F)F)cc(C(F)(F)F)c2)C(=O)OC)c1`, the growth was -65.8% [100 µM] (active). As for `O=C(Nc1cccc(-n2cc(-c3ccncc3)c(-c3cc(O)cc(Cl)c3)n2)c1)Nc1ccc(Cl)c(Cl)c1`, the growth is -20.5% (active). For `Oc1ccc(/C=N/Nc2nc3ccccc3s2)c(O)c1` the value was 56.8%. For `Cc1csc(C#Cc2cncc(O)c2)n1` the value was 111%; for `COc1cc(/C=C/C(=O)CC(=O)/C=C/c2ccc(OC(=O)CCNC34CC5CC(CC(C5)C3)C4)c(OC)c2)ccc1OC(=O)CCNC12CC3CC(CC(C3)C1)C2`, 28.5%. For `N/C(=N\C(N)=N\c1nc2ccccc2s1)c1ccnc(Cl)c1` the value was 43.4%. Regarding `COc1ccc(NS(=O)(=O)N2CCCCC2)cc1`, the growth is 106%. The figure for `C=C1CCC2C(C)(COC(=O)CC)C(OC(=O)CC)CCC2(C)C1C/C=C1/C(=O)OCC1OC(=O)CC` (stereo not given) is 57.4%.

With `Cc1[nH]ccc2cc3nc4ccccc4c3cc12`, the growth was 39.4%. The figure for `CC(C)=CCCC(C)c1ccc(C)c2c1OCN(CC1CCNCC1)C2` (stereo not given) is 81.9%; for `COc1ccc2c(c1)sc1nc(-c3ccc(N(C)C)cc3)cn12` it is 99.2%. The figure for `COc1cc(/C=C/C(=O)C(C(=O)/C=C/c2ccc(OC(=O)CCNc3nnc(C)s3)c(OC)c2)C(=O)CCNc2nnc(C)s2)ccc1OC(=O)CCNc1nnc(C)s1` is 11.9%; for `O=C(O)c1ccc2cccnc2c1O` it is 8.65% (active); for `CC[C@@H](c1ccc(O)c(O)c1)[C@@H](CC)c1ccc(O)c(O)c1` it is 96.6%. The figure for `Cc1ccc(NC(=O)c2sc3nc4c(cc3c2N)C(=O)CCC4)cc1` is 64.9%; for `CCOC(=O)/C=C1/SC(=Nc2ccc(C#N)cc2)N(Cc2ccco2)C1=O` it is 70.6%.

For `COP(=O)(OC)C(c1ccc(O)cc1)(c1ccc(O)cc1)c1ccc(O)cc1`, the growth was 114%. The figure for `COc1ccccc1-n1c(-c2ccc(O)cc2C)cn2c3c(=O)[nH]c(=O)n(C)c3nc12` is 91.6%.
